Shown are actives, neighbours in structure and some others; about 3.1% of the full set was active somewhere.
GDH-TPI counter-1: inhibits GDH-TPI coupling enzymes, artifact for Mtb FBA screen | GDH-TPI coupled enzyme counterscreen, NADH absorbance | inhibition, % at 4.8 µM | hit rate 1.2% among 360,000 | AID 588335; in the data active = inhibition above about 30%;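 note: 0% = DMSO wells and 100% = wells lacking the enzyme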
Mtb FBA inh: Mtb fructose-bisphosphate aldolase inhibition; inhibition, % at 1 µM; AID 588726; P9WQA3; purified M. tuberculosis FBA, fluorescence read-out; hit rate 2.3% among 360,000;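 note: 0% = vehicle and 100% = reference inhibitor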
Target sequence (P9WQA3 whole entry, looked up): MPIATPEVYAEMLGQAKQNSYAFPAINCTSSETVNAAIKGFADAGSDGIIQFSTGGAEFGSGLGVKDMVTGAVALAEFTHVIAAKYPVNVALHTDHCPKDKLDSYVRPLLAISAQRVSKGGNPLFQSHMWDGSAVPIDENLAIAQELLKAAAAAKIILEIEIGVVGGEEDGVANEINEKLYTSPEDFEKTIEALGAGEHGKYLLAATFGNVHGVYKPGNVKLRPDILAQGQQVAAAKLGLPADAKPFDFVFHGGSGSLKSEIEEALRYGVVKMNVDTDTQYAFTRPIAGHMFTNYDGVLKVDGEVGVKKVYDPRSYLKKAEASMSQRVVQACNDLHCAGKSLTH
FadD28 binding: inhibitors of Mycobacterium tuberculosis FadD28 bisubstrate binding. FadD28 bisubstrate probe binding, fluorescence polarization. inhibition, % at 12.5 µM. hit rate 0.22% among 360,000. AID 588549; in the data active = inhibition above about 8.5%, passing the limit was not always enough
BioA inh: inhibitors of Mycobacterium tuberculosis BioA enzyme. purified M. tuberculosis BioA enzyme, plate reader. inhibition, % at 9.99 µM. hit rate 0.096% among 360,000. AID 602481; in the data active = inhibition above about 40%
3CLpro inhibitor: SARS-CoV 3CLpro protease inhibition; recombinant SARS-CoV 3CLpro, quenched FRET peptide cleavage; P0C6X7; AID 1706; hit rate 0.14% among 290,000; inhibition, % at 6 µM; in the data active = inhibition above about 12%
Mtb FBA inh conf: confirmation of M. tuberculosis fructose-bisphosphate aldolase inhibitors | hit rate 78% among 5,600 | inhibition, % at 1 µM | shares compounds with Mtb FBA inh | purified M. tuberculosis FBA, fluorescence read-out;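 note: 0% = vehicle wells and 100% = reference inhibitor wells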
GDH-TPI counter-2: inhibits GDH-TPI coupling enzymes, flagging Mtb FBA hits | shares compounds with Mtb FBA inh | GDH-TPI coupled enzyme counterscreen, fluorescence | inhibition, % at 1 µM | hit rate 81% among 5,600 | AID 652141; in the data active = inhibition above about 10%
GDH-TPI DR: GDH-TPI dose response counter-screen for Mtb FBA. hit rate 79% among 170. GDH-TPI coupled enzyme assay, fluorescence, artifact counterscreen. shares compounds with Mtb FBA inh. IC50, µM; call rule not given here
* marks the source's active call; other numbers are inactive results; ? = inconclusive; / = no result shown; + = active, no number. Cut-off read from the data, not from the text of the source, unless noted: active = inhibition above about 27%; inactive = the rest.

SMILES | GDH-TPI counter-1 | Mtb FBA inh | FadD28 binding | BioA inh | 3CLpro inhibitor | Mtb FBA inh conf | GDH-TPI counter-2 | others
C=CCOc1ccc(CNc2ccc3[nH]c(=O)[nH]c3c2)cc1OC | 15.2 | 85.1* | 1.4 | / | 2.8 | 113.7* | 88.0*
O=C(NCC[C@@H]1CC[C@@H](NC(=O)C2CCCCC2)[C@H](CO)O1)c1cc(Cl)cc(Cl)c1 | / | / | / | 1.2 | / | / | /
CCc1ccccc1N(C(=O)c1snc(C(N)=O)c1N)C(C(=O)NCC1CCCO1)c1ccc(OC)c(OC)c1 (configuration not stated) | 24.4 | 62.0* | -0.1 | -2.3 | 6.7 | + | +
C=CCOc1ccc(/C=C/C(=O)Nc2ccc(C(=O)NC)cc2)cc1 | 23.2 | 45.4* | -2.1 | -1.9 | -2.8 | 44.1* | 36.6*
Cn1c(/C(C#N)=C(\O)c2ccc([N+](=O)[O-])cc2)nc2ccccc21 | -5.7 | 1.4 | 0.0 | / | -1.9 | / | /
N#Cc1c(-c2cccs2)cc(-c2cccnc2)nc1N | 9.1 | 87.5* | 0.3 | / | 2.2 | 102.3* | 80.8*
CCOC(=O)CSC1=Nc2ccccc2C2=NC(CC(=O)NCc3ccccc3)C(=O)N12 (configuration not stated) | 7.7 | 28.9* | -2.6 | 2.2 | 2.1 | 102.8* | 102.1*
COc1cc(Br)cc(C2C3=C(CCCC3=O)N(c3ccc(F)cc3)C3=C2C(=O)CCC3)c1O | -1.0 | -3.7 | -2.6 | / | 1.1 | / | /
Cc1cc2c(c(=O)n1CCc1ccccc1)C(c1ccco1)C(C#N)=C(N)O2 (configuration not stated) | 5.5 | 40.1* | -1.4 | -2.3 | 0.5 | 1.9 | -3.0
CN(C)c1ccc2c(c1)[C@@H]1C[C@@H](CC(=O)NCc3ccccc3F)O[C@@H](CO)[C@@H]1O2 | / | / | / | 1.5 | / | / | /
CCN(CCCNC(=O)CNC(=O)c1nn(-c2ccc(OC)c(OC)c2)c(=O)c2ccccc12)c1ccccc1 | 3.0 | 27.1* | -0.5 | / | 3.4 | 188.6* | 156.0*
C[C@@H]1CN([C@H](C)CO)C(=O)c2cccc(NS(=O)(=O)c3ccc(Cl)cc3)c2O[C@@H]1CN(C)Cc1ccc2c(c1)OCO2 | / | / | / | 4.4 | / | / | /
COCC(=O)Nc1ccc2c(c1)[C@@H]1C[C@H](CC(=O)NC3CCCC3)O[C@H](CO)[C@@H]1O2 | / | / | / | -0.1 | / | / | /
CC1N(C)c2cccc3cccc(c23)N1C | 3.0 | 103.1* | -4.7 | -2.0 | -3.3 | 195.8* | 128.0*
COc1ccc(S(=O)(=O)N2CCCCN3[C@@H](CO)[C@H](c4ccc(C#CC5CC5)cc4)[C@@H]3C2)cc1 | / | / | / | -2.4 | / | / | /
NS(=O)(=O)c1ccc(CCNC(=O)c2ccc3c(c2)N(Cc2ccccc2)CCS3)cc1 | 10.1 | 67.9* | 1.3 | -1.1 | 1.4 | 1.8 | -3.9
Cc1ccc(C(=O)Nc2ccc3nccnc3c2)cc1 | 12.0 | 37.2* | -1.4 | -0.4 | -0.3 | 44.0* | 35.9*
CCC(=O)N[C@@H]1CC[C@H](CC(=O)NCc2ccc(OC)cc2)O[C@H]1CO | / | / | / | -1.3 | / | / | /
CCOC(=O)N1CCN(Cc2cc(=O)oc3ccc4ccccc4c23)CC1 | 22.4 | 5.0 | -3.5 | -1.4 | 3.0 | / | /
COc1cccc(-c2cnc3c(c2)C(=O)N([C@@H](C)CO)C[C@H](C)[C@H](CN(C)Cc2ccncc2)O3)c1 | / | / | / | -0.9 | / | / | /
CCCc1cn(CC[C@@H]2CC[C@H](NS(=O)(=O)c3ccc(-c4ccccc4)cc3)[C@H](CO)O2)nn1 | / | / | / | -1.9 | / | / | /
Cc1c(C(=O)OCC(=O)N2CC(C)OC(C)C2)oc2ccc(Br)cc12 (configuration not stated) | 11.4 | -3.2 | -0.8 | 0.0 | 3.4 | / | /
CC1CCCC(C)N1NC(=S)Nc1ccc(OC(F)F)cc1 (configuration not stated) | 8.5 | 55.1* | -4.4 | / | 0.7 | 59.5* | 52.8*
CCn1cc(C2C(C(=O)Nc3ccc(Br)cn3)=C(C)NC3=C2C(=O)CCC3)c(C)n1 (configuration not stated) | 12.8 | 32.8* | 0.1 | / | -3.0 | 131.9* | 94.0*
CCOC(=O)N1CCN(C(=O)c2cn(CC(C)C)c(=O)c3c2c2ccccc2n3C)CC1 | 17.7 | 31.4* | -1.9 | -1.9 | -2.6 | 49.9* | 46.6*
SMILES | GDH-TPI counter-1 | Mtb FBA inh | FadD28 binding | BioA inh | 3CLpro inhibitor | Mtb FBA inh conf | GDH-TPI counter-2 | others
C[C@H](O)C(=O)C1=Nc2c(nc(N)[nH]c2=O)NC1 | 18.8 | 27.0* | -0.5 | -2.5 | / | 40.8* | 33.1*
COc1cc(-c2nc(C(=O)NCC3CCCO3)cc3c2[nH]c2ccccc23)cc(OC)c1OC (configuration not stated) | 2.8 | 38.1* | 1.2 | -0.1 | -3.7 | 59.6* | 50.4*
Cn1c(=O)c2c(nc(CCc3ccccc3)n2C)n(C)c1=O | -4.4 | -2.2 | -4.8 | -0.1 | / | / | /
CCCCCCSc1cccc(-c2nc3ccccn3c2NCc2ccccc2)c1 | 13.6 | 41.9* | 2.8 | -1.7 | / | 101.3* | 66.4*
CC(C)Cn1cc(C(=O)NCc2cccs2)c2c3ccccc3n(C)c2c1=O | 14.1 | 33.8* | -2.4 | 0.2 | -3.1 | 191.8* | 143.9*
CCC1(c2ccc(F)cc2)NC(=O)N(CC(=O)Nc2ccc(-c3nc4ccc(C)cc4s3)cc2)C1=O (configuration not stated) | 23.5 | 41.4* | -1.0 | -1.2 | 4.0 | + | 149.6*
Cc1ccc(S(=O)(=O)c2cc(Nc3ccccc3)ccc2O)cc1 | 8.5 | 3.3 | 3.0 | 2.0 | / | / | /
COc1cc(C2Nc3ccccc3C(=O)N2c2ccc(Cl)cc2)c(Cl)cc1OCC(=O)O (configuration not stated) | 0.0 | 70.0* | -2.9 | 1.4 | -0.6 | 115.4* | 83.3*
Oc1ccc(N=Cc2ccc(O)c(O)c2)cc1 | 16.4 | -6.0 | ? | / | -2.8 | / | /
COc1ccc(C2=NN(C(=S)Nc3ccccc3)C(c3ccccc3)C2)cc1 (configuration not stated) | 12.1 | -0.3 | -2.0 | / | -13.4 | / | /
O=C(C[C@@H]1CC[C@@H]2[C@H](COC[C@@H](O)CN2C(=O)c2ccccn2)O1)NC1CCC1 | / | / | / | -0.3 | / | / | /
O=c1cc(-c2cccnc2)oc2c1ccc1ccccc12 | 0.0 | 44.9* | -3.9 | 11.6 | -1.7 | + | 186.3*
CC(C)Cc1nc2oc3c(NCC(C)O)ncnc3c2c2c1CCCC2 (configuration not stated) | -2.0 | 59.6* | -7.2 | 0.2 | -1.9 | + | +
COc1ccc(C(=O)Cc2ccc3c(c2)OCO3)c(O)c1 | 6.4 | 0.6 | -1.3 | / | 4.4 | / | /
